# Source: PubChem (National Center for Advancing Translational Sciences (NCATS))
# Hits are enriched below; roughly 19% of the tested compounds scored in any of these assays.
# HT1080 IDH1KD tx – toxicity to HT-1080 IDH1 knockdown cells (counter line); HT-1080 IDH1 knockdown viability, ATP luminescence, 48 h; AID 686971; Potency, µM (top dose mostly 46.1 µM), for inactives: at the top dose activity, negative = toxicity, most hits filed as cytotoxic; 2% of 360,000 active;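 note: potency is the fitted concentration of half-maximal effect; 0% = DMSO wells and -100% = cell-free medium wells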
#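 Viability of IDH1-knockdown HT-1080 fibrosarcoma cells was assessed by CellTiter-Glo after 48 h at 37 °C with titrated compound; concentration-effect curves were classified by fit quality and response size.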
# DT40 TDP1 no CPT – qHTS for Inhibitors of human tyrosyl-DNA phosphodiesterase 1 (TDP1): qHTS in cells in absence of CPT | DT40 Tdp1-/- hTDP1 cells, no CPT, ATP luminescence, 48 h | Potency, µM (titrated, usually from 46.2 µM), without a hit: top-dose activity change, negative = growth inhibition, usual class: inhibitors | 15% of 420,000 active | AID 686978, 2013; note: potency is the fitted concentration of half-maximal effect; nearly all actives have a fitted effect of over 55% in size
#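 Seeded 400 DT40-hTDP1 cells/well (vehicle DMSO, no 20 nM CPT); pinned compounds; ≥48 hr at 37 °C; CellTiter-Glo luminescence as viability measure.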
# HT1080NT lethal – kills 2HG-producing HT-1080-NT fibrosarcoma cells; 1.6% of 360,000 active; Potency, µM (highest dose often 46.1 µM), without a hit: at the top dose activity, negative = less viability, usual class: cytotoxic; AID 686970; HT-1080-NT fibrosarcoma viability, CellTiter-Glo ATP luminescence, 48 h;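 note: NT is the 2HG producing partner of a matched IDH1 knockdown line; potency is the fitted concentration of half-maximal effect; 0% = DMSO-treated cells and -100% = media-only wells without cells; nearly all actives have a fitted effect of over 55% in size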
#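 Toxicity toward the 2HG-producing NT line was scored as %Activity, normalised to DMSO and no-cell wells, from CellTiter-Glo luminescence after 48 hours' treatment.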
# DT40 TDP1 CPT – DT40-hTDP1 cell growth loss with CPT. Potency, µM (highest dose often 46.2 µM), inactives show at the top dose activity change, negative = growth inhibition, most hits filed as inhibitors. chicken DT40 Tdp1-/-;hTDP1 cells + 20 nM CPT, ATP luminescence, 48 h. 12% of 420,000 active. AID 686979; note: potency is the fitted concentration of half-maximal effect; nearly all actives have a fitted effect of over 55% in size
#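 Cell growth measured by CellTiter-Glo luminescence after a minimum 48 h, 37 C compound exposure with 20 nM CPT in Tdp1-knockout DT40 cells stably expressing hTDP1, seeded 400/well; qHTS titration format.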
# IL-1B inflam inh – inflammasome signaling inhibition, IL-1 beta readout. THP-1 LPS/ATP IL-1B secretion, AlphaLISA, 16 h; active compounds read low. activity change, % at 57.5 µM. 4.7% of 360,000 active; in the data active = activity change below about -50%; inconclusive = mostly about -30% to -49%
#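 THP-1 cells pretreated 1 hr with compounds (up to 57.5 uM final), then stimulated with LPS (250 ng/mL final) plus ATP (1.25 mM final); secreted IL-1B measured by AlphaLISA after 16 hr, decreased signal indicating inhibition.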
# uPA generation – inhibitors of cell surface uPA generation. 0.31% of 330,000 active. Potency, µM (series often up to 38.3 µM), for inactives: at the top dose activity change, negative = inhibition, actives largely listed as inhibitors. cell surface uPA generation assay, qHTS; active = well fitted inhibition curve with a large enough effect; inconclusive = small, poorly fitted or top-dose-only effect; inactive = no such curve, though single readings can be large or run the other way; tested in mouse RAW 264.7 cells; note: potency is the fitted concentration of half-maximal effect; nearly all actives have a fitted effect of over 55% in size
# Active calls of the source: *; ? = inconclusive; . = not tested or not shown; ! = a repeat was not active; [ ] = dose if it differs, or a comment. Unless noted, calls come from the whole dose curve; as a rule, active = well fitted curve in the direction sought with a large enough effect; inconclusive = small, poorly fitted or top-dose-only effect, or another doubt; inactive = no such curve, though single readings can be large; an effect the other way counts as inactive or inconclusive. Unless noted, % is set by controls: 0 for no effect and ±100 for the full control effect.
SMILES,HT1080 IDH1KD tx,DT40 TDP1 no CPT,HT1080NT lethal,DT40 TDP1 CPT,IL-1B inflam inh,uPA generation
COc1ccc(C(=O)NC(=S)Nc2ccc(Cc3ccncc3)cc2)cc1,20.6µM*,18.4µM*,18.4µM*,?,-64.1*,-10.1%
O=C(NCc1cccnc1)NC1(C(F)(F)F)Oc2ccc(Cl)cc2O1 (configuration not stated),?,11.6µM*,-26.5%,10.3µM*,28.3,?
COc1ccc(/C=N/Nc2nc(-c3cccnc3)nc3ccccc23)c(OC)c1,-7.8%,?,-27.4%,?,11.8,-8.0%
CC(=O)OC1CCC2(C)C(CCC3C2CC(=NO)C2(C)C(C(C)OC(C)=O)CCC32)C1 (configuration not stated),6.1%,18.4µM*,-4.8%,14.6µM*,-24.2,-1.7%
CCOC(=O)N1CCN(c2nc(-c3cccc(OC)c3)cc(C(F)(F)F)n2)CC1,15.5%,20.6µM*,28.4%,?,-7.8,-1.4%
CCc1cc(=S)n2c([nH]c3ccccc32)c1C#N,?,23.1µM*,?,16.4µM*,0.0,-2.9%
COc1cc(C(=O)N2CCN(S(=O)(=O)c3ccc(C)cc3)CC2)ccc1OCC(=O)N1CCOCC1,9.1%,-8.0%,2.1%,1.8%,-0.3,-11.7%
NS(=O)(=O)c1ccc(CCNS(=O)(=O)Cc2ccc(Cl)cc2)cc1,1.7%,-26.8%,1.6%,5.4%,19.0,2.2%
Cc1ccc(-n2nnnc2SCC(=O)c2cc(C)n(-c3cc(C)on3)c2C)c(C)c1,-6.8%,23.1µM*,?,23.1µM*,-9.4,-17.9%
O=C(CCCn1c(=O)c2cccn2c2cccnc21)Nc1ccccc1C(F)(F)F,.,-14.5%,.,-14.1%,.,.
Cc1cccc2nc(-c3cccc(NC(=O)c4ccc(Cl)cc4)c3)cn12,-22.6%,?,-22.7%,20.6µM*,5.1,-28.0%
CCCCNc1nc(Oc2ccc(OCC)nn2)nc(N2CCOCC2)n1,.,?,.,-20.2%,.,.
COc1ccc(Nc2ncnc3onc(C)c23)cc1Cl,.,?,.,-6.2%,.,.
CCOC(=O)/C(=C(/C)N)C1CC(=O)NC1=O (configuration not stated),5.1%,-1.2%,-2.2%,9.3%,13.0,.
Cc1oc2c(cc(NS(=O)(=O)c3ccc(Cl)cc3)c3ccccc32)c1C(=O)O,-17.6%,-9.6%,-25.4%,?,36.0,0.4%
COc1ccc(N2CCN(c3ncnc4scc(-c5ccc(C)cc5)c34)CC2)cc1,2.2%,?,-6.2%,?,40.4,-1.6%
c1ccc(CNCCCn2cnc3c(OCc4ccccc4)ncnc32)cc1,-11.3%,23.1µM*,-1.6%,29.1µM*,-11.6,3.8%
COc1ccc(-c2csc3ncnc(N4CCN(c5cccc(Cl)c5)CC4)c23)cc1,-10.9%,16.4µM*,-0.8%,?,10.4,11.2µM*
CCCNC(=O)C1CC(c2ccc(C(F)(F)F)cc2)=NO1 (configuration not stated),14.1%,11.6µM*,14.7%,11.6µM*,-3.2,-5.5%
COC(=O)c1sc(NC(=S)NNC(=O)c2c(Br)c(C)nn2C)c(C(=O)OC)c1C,-0.4%,-10.9%,-3.9%,-6.6%,19.4,4.1%
Cc1ccc(Nc2cc(C(=O)NC3CCCC3)c3ccccc3n2)cc1C,.,14.6µM*,.,13µM*,.,.
Cn1c(N)c(C(=O)COC(=O)COc2ccccc2C#N)c(=O)n(C)c1=O,-4.2%,-4.9%,-3.0%,-8.1%,31.1,3.1%
Nc1c(C(=O)N/N=C/c2ccccc2Cl)oc2nc(-c3ccccc3)cc(-c3ccco3)c12,1.9%,20.6µM*,-4.8%,?,.,6.0%
COc1ccccc1N(CC(O)COc1c(C)cc(C)cc1C)S(=O)(=O)c1ccccc1 (configuration not stated),-5.0%,?,3.7%,?,-56.3*,-3.8%
COc1cccc(/C=N/NC(=S)NCCc2ccccc2)c1,?,?,-29.2%,?,34.3,0.4%
SMILES,HT1080 IDH1KD tx,DT40 TDP1 no CPT,HT1080NT lethal,DT40 TDP1 CPT,IL-1B inflam inh,uPA generation
COc1ccc(-c2cc(C(F)F)n3ncc(C(=O)N4CCc5ccccc54)c3n2)cc1,2.91µM*,2.06µM*,3.26µM*,3.66µM*,46.3,?
CCN(CC)CCn1c2c(c(SCC(=O)Nc3ccc4c(c3)OCO4)nc1=O)CCC2,0.3%,?,-1.1%,-16.7%,-27.9,-3.6%
CCOc1ccccc1NC(=O)c1nc(SC(C)C)ncc1Cl,.,18.4µM*,.,?,.,.
CC[C@H](C)[C@@H]1NC(=O)[C@@H](CC(C)C)NC(=O)[C@H](C(C)C)NC(=O)[C@H]2CSSC[C@H](NC1=O)C(=O)N2,0.517µM*,0.0326µM*,0.461µM*,0.0651µM*,-115.5*,.
O=C(NC(=S)NCCC1=CCCCC1)c1cncc(Br)c1,3.0%,-6.7%,4.0%,3.2%,31.3,-7.7%
CCOC(=O)O[C@]1(C(=O)COC(=O)CC)CC[C@H]2[C@@H]3CCC4=CC(=O)C=C[C@]4(C)[C@H]3[C@@H](O)C[C@@]21C,15.2%,?,14.4%,?,-28.3,7.0%
Cc1cc(N2CCN(C)CC2)nc2ccc(NC(=O)c3ccc4c(c3)OCO4)cc12,?,-18.3%,?,-28.2%,-54.2*,-15.8%
CCOC(=O)/C(C#N)=C/c1cc(C)n(-c2ccc(C)cc2)c1C,?,18.4µM*,-15.5%,18.4µM*,-3.8,1.1%
COc1ccc(Cn2c(CCC(=O)Nc3ccc(OC)c(Cl)c3)nc3cccnc32)cc1,.,?,.,-21.5%,.,.
CC(C)c1ccc(C(=O)N2CCCCC2c2cc(C(=O)NCc3cccnc3)no2)cc1 (configuration not stated),0.0%,?,-0.4%,?,4.1,.
O=C1N=C(N2CCCC2)S/C1=C\C=C\c1ccccc1,0.1%,-28.1%,-0.5%,-3.2%,2.8,?
O=C(Nc1ccc(F)cc1)c1oc2ccccc2c1NC(=O)C1CCCC1,?,18.4µM*,23.8%,?,-7.0,0.8%
